Bioassay records as filed in PubChem.
A selection: hits, their analogues and other compounds. The true share with any hit is near 6.3%.
Mdm2-MdmX inh: inhibitors of human Mdm2-MdmX association, primary screen, cell-based, luminescence, split luciferase, SaOS-2, uHTS. SaOS-2 split-luciferase Mdm2/MdmX complementation. inhibition, % at 8 µM. actives 3% (n = 330,000). AID 485346, 2010;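 active = inhibition of at least 50% at 8 µM in the primary screen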
Target sequence (O15151 whole entry, looked up): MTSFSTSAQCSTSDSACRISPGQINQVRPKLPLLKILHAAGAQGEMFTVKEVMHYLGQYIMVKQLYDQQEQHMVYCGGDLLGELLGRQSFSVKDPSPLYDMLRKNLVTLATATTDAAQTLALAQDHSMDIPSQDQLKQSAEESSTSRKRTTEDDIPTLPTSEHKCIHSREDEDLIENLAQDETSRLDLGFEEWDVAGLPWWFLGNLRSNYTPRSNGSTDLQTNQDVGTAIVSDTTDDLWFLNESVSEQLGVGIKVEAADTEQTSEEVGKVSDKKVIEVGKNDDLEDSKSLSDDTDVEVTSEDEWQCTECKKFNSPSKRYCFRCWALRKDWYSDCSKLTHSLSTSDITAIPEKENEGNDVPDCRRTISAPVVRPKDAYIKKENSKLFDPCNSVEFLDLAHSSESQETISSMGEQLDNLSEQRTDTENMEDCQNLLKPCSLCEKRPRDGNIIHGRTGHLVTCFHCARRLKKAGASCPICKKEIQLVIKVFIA
Target sequence (Q00987 whole entry, looked up): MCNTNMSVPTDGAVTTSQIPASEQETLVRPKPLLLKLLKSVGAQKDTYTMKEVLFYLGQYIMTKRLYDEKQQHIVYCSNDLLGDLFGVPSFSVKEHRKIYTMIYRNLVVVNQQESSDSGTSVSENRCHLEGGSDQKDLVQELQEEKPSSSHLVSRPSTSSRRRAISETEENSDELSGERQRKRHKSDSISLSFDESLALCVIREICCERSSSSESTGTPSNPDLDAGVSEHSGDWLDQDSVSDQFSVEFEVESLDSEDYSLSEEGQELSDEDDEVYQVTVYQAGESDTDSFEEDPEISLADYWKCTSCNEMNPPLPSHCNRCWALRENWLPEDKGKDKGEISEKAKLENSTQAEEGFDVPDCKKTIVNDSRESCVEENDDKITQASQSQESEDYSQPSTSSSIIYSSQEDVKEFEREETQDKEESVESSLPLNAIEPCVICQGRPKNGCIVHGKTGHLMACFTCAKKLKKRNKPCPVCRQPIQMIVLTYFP
TIM10 inh: growth inhibitors of isogenic TIM10 control yeast, primary screen, counter-screen for tim10-1 yeast inhibitor project, luminescence, uHTS | S. cerevisiae TIM10 strain growth, BacTiter-Glo luminescence, 24 h | inhibition, % at 10 µM | actives 1.4% (n = 330,000) | AID 463195, 2010;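 active = inhibition of 40% or more at the single tested concentration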;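 note: wild-type TIM10 isogenic control strain grown at permissive 25 °C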
tim23-1 inh: growth inhibitors of tim23-1 mutant yeast, primary screen, luminescence, uHTS | actives 1.3% (n = 330,000) | S. cerevisiae tim23-1 growth, BacTiter-Glo luminescence, 24 h | inhibition, % at 20 µM | AID 463212, 2010;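 active = growth inhibition of the mutant yeast at or above 50%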;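 note: temperature-sensitive mutant grown at 25 °C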
MPTP inh: mitochondrial permeability transition pore inhibitors, primary screen, biochemical, isolated mouse mitochondria, absorbance | Ca2+ swelling absorbance, 30 min | inhibition, % at 10 µM | actives 1.4% (n = 360,000);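 active = inhibition of 50% or more, scaled per plate between neutral and stimulator controls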
tim10-1 inh: growth inhibitors of tim10-1 mutant yeast, primary screen, luminescence, uHTS | inhibition, % at 20 µM | actives 2.2% (n = 330,000) | S. cerevisiae tim10-1 ts strain growth, BacTiter-Glo, 24 h;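 active = inhibition of at least 40%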;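 note: mutant grown at 25 °C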
Rh123 counter: fluorescence retest of MPTP screen hits in isolated mitochondria, single concentration; shares compounds with MPTP inh; membrane potential, Rhodamine 123 fluorescence; actives 78% (n = 5,000); inhibition, % at 10 µM; in the data active = inhibition above about 22%
MPTP swell DR: mitochondrial permeability transition pore inhibitors, dose response, biochemical, absorbance, uHTS hits. shares compounds with MPTP inh. isolated mitochondria swelling. IC50, µM. actives 58% (n = 780); in the data active = IC50 below about 20 µM
MPTP counter DR: fluorescent counter-screen in isolated mitochondria, dose response, counter-screen for MPTP inhibitor project, biochemical, fluorescence, uHTS hits. isolated mitochondria counterscreen, fluorescence read-out. IC50, µM. shares compounds with MPTP inh. actives 49% (n = 780); in the data active = IC50 below about 80 µM
Each line names hits and unclear results; the compound was inactive in the other large screens (follow-up assays come after a bar, where shown).

Cc1ccc2nc(-c3cccc(Br)c3)c(Cc3ccccc3)n2c1	none (no result: Mdm2-MdmX inh, TIM10 inh, tim23-1 inh, tim10-1 inh)
O=C(Nc1cccc(-c2cccc(F)c2)c1)C1CCN(C2CCC2)CC1	MPTP inh 64 | Rh123 counter inactive | MPTP swell DR 7.7 | MPTP counter DR 58
COc1ccc(/C=C2\SC(=S)N(CCCC(=O)N3CCN(C)CC3)C2=O)cc1	none
Cc1cc(NC(=O)Nc2ccc(Cl)c(Cl)c2)n(-c2ccccc2)n1	MPTP inh 86.3 | Rh123 counter 86.6
COc1ccc(CC(N)c2csc(NC(=O)C(c3ccccc3)c3ccccc3)n2)cc1 (configuration not stated)	none (no result: Mdm2-MdmX inh, TIM10 inh, tim23-1 inh, tim10-1 inh)
Cc1cc(Cl)c(S(=O)(=O)N2CCN(c3ccc(F)cc3)CC2)cc1OCC(=O)NC1CCCCC1	MPTP inh 80 | Rh123 counter 70
Cc1cc(/C(N)=N/OC(=O)Nc2cccc(C(F)(F)F)c2)no1	MPTP inh 72 | Rh123 counter 88
CC(=O)NCCNC(=O)Cn1nnc(-c2ccccc2)c1COc1ccc2ccccc2c1	none (no result: Mdm2-MdmX inh, TIM10 inh, tim23-1 inh, tim10-1 inh)
CCNC(=S)Nc1ccc(Oc2ccccc2)cc1	none
COc1ccccc1N1CCN(C(=O)c2ccc3[nH]c4c(c3c2)CCCC4)CC1	none
COc1cc(/C=C/CNC[C@H]2O[C@@H](n3cnc4c(=O)[nH]c(N)nc43)[C@H](O)[C@@H]2O)ccc1O	none (no result: Mdm2-MdmX inh, TIM10 inh, tim23-1 inh, tim10-1 inh)
Fc1cccc2sc(Nc3nc4c(F)cccc4s3)nc12	MPTP inh 56 | Rh123 counter 69
O=C1Nc2ccccc2-c2nnnn2C1N1CCCC1 (configuration not stated)	none (no result: Mdm2-MdmX inh, TIM10 inh, tim23-1 inh, tim10-1 inh)
CNc1cnc(-c2ccsc2)cn1	none (no result: Mdm2-MdmX inh, TIM10 inh, tim23-1 inh, tim10-1 inh)
Cc1cc(OCC(=O)Nc2c(C(C)C)cccc2C(C)C)no1	none (no result: Mdm2-MdmX inh, TIM10 inh, tim23-1 inh, tim10-1 inh)
O[C@@H]1CN(CC2CCCCC2)[C@@H](c2ccc(Cl)cc2)C[C@H]1n1cc(-c2ccc(F)cc2)nn1	none (no result: Mdm2-MdmX inh, TIM10 inh, tim23-1 inh, tim10-1 inh)
COc1ccc(-c2n(CC(=O)OC3CC(C)CCC3C(C)C)c3ccccc3[n+]2C)cc1 (configuration not stated)	MPTP inh 50 (no result: Mdm2-MdmX inh, TIM10 inh, tim23-1 inh, tim10-1 inh) | Rh123 counter 94
S=C(NCc1ccccc1)Nc1ccc(Oc2ccccc2)cc1	MPTP inh 85.5 | Rh123 counter 87.0
O=C(O)c1ccccc1SC1CC(=O)N(c2ccccc2)C1=O (configuration not stated)	none
O=C(Nc1c(F)cc(F)cc1Br)c1cc(-c2ccc(O)cc2)on1	MPTP inh 92.5 | Rh123 counter 23.0
Cc1ccc(NC2=C(Cl)C(=O)c3ccccc3C2=O)cc1	none (no result: Mdm2-MdmX inh, TIM10 inh, tim23-1 inh, tim10-1 inh)
Oc1ccc(-c2n[nH]c(C(F)(F)F)c2-c2ccccc2)c(O)c1	MPTP inh 84 | Rh123 counter 76
COc1cc(F)ccc1-c1csc(C(O)(c2ccccc2)C(F)(F)F)n1 (configuration not stated)	none (no result: Mdm2-MdmX inh, TIM10 inh, tim23-1 inh, tim10-1 inh)
COc1ccc(Cl)cc1C(=O)Nc1ccc(CN2CCCCC2)cc1	MPTP inh 57 | Rh123 counter inactive | MPTP swell DR 7.1 | MPTP counter DR inactive
Cc1cc2c(NC(=O)Nc3ccc(C(F)(F)F)cc3)cccc2nn1	MPTP inh 86 | Rh123 counter 85
Cc1ccc(S(=O)(=O)N(C)C[C@@H]2Oc3ncc(C#CCC(C)C)cc3C(=O)N([C@H](C)CO)C[C@H]2C)cc1	none (no result: Mdm2-MdmX inh, TIM10 inh, tim23-1 inh, tim10-1 inh)
COc1ccc(CN2CCC(CO)(CCOc3ccccc3)CC2)cc1C	MPTP inh 68 | Rh123 counter inactive | MPTP swell DR 20 | MPTP counter DR inactive
Cc1ccc(S(=O)(=O)N2CCCC(C(=O)NC3=NCCS3)C2)cc1 (configuration not stated)	MPTP inh 70 | Rh123 counter inactive | MPTP swell DR inactive | MPTP counter DR inactive
CC(C)C[C@@H]1Cc2[nH]c(=S)[nH]c(=O)c2[C@H](C)O1	none (no result: Mdm2-MdmX inh, TIM10 inh, tim23-1 inh, tim10-1 inh)
O=c1c2c3nc4ccccc4nc3n(Cc3ccccc3)c2ncn1Cc1ccco1	none (no result: Mdm2-MdmX inh, TIM10 inh, tim23-1 inh, tim10-1 inh)
COc1ccc(CC(=O)O/N=C(\N)c2ccncc2)cc1OC	none (no result: Mdm2-MdmX inh, TIM10 inh, tim23-1 inh, tim10-1 inh)
c1csc(-c2ccc3nncn3c2)c1	none (no result: Mdm2-MdmX inh, TIM10 inh, tim23-1 inh, tim10-1 inh)
COC(=O)Cc1ccc(OC2(C)CCN(Cc3ccccc3)C2)cc1 (configuration not stated)	none (no result: Mdm2-MdmX inh, TIM10 inh, tim23-1 inh, tim10-1 inh)
COc1ccc(OCC(=O)N2CCN(c3nnc(-c4ccc(C)cc4)c4ccccc34)CC2)cc1	MPTP inh 60.5 | Rh123 counter inactive | MPTP swell DR 19.7 | MPTP counter DR 21.7
COc1ccccc1N1CCN(S(=O)(=O)CCNC(=O)c2cccs2)CC1	none (no result: Mdm2-MdmX inh, TIM10 inh, tim23-1 inh, tim10-1 inh)
CCOc1ccc(NC(=O)Nc2ccc3nsnc3c2)cc1	MPTP inh 91.3 | Rh123 counter 89.4
O=C(Nc1ccc([N+](=O)[O-])cc1)c1cc(Cl)sc1Cl	MPTP inh 89 | Rh123 counter 85
O=C(Nc1ccccc1)Nc1nnc(SCc2ccc(Cl)cc2)s1	MPTP inh 85.5 | Rh123 counter 33.5
Cc1ccc(-c2nn3c(C)nnc3c3ccccc23)cc1S(=O)(=O)NCCO	none
O=C(N/N=C/c1cccc(Oc2ccccc2)c1)c1cccc(Br)c1	MPTP inh 67 | Rh123 counter 75
O=[N+]([O-])c1cc(Br)c(O)c(/C=N/Nc2nnnn2-c2cccc3ccccc23)c1	MPTP inh 56 | Rh123 counter 34
CCOc1ccc(OCCCC(=O)NNC(=O)c2ccncc2)cc1	none
Cc1ccccc1CN1C(=O)CN(S(C)(=O)=O)CC1(C)C(=O)NC(C)C (configuration not stated)	none (no result: Mdm2-MdmX inh, TIM10 inh, tim23-1 inh, tim10-1 inh)
CCCOc1ccc(Br)cc1CSC(=N)N	MPTP inh 97 | Rh123 counter 92
CN(C(=O)CSc1nncc2ccccc12)c1ccccc1	none
COc1ccccc1Nc1nc(-c2sc(NC(=O)c3ccco3)nc2C)cs1	none
CCCCNC(=O)C1(C)CCN1C(=O)c1ccc2ccccc2n1 (configuration not stated)	none (no result: Mdm2-MdmX inh, TIM10 inh, tim23-1 inh, tim10-1 inh)
